This note sets out measurements from PubChem BioAssay (NCI).

About 79,000 compounds went through this panel and 15% of them were active in at least one assay; those are over-represented in the sample as a whole. Unmarked numbers belong to inactive results. Activity calls are given as the source filed them. Cut-off read from the data, not from the text of the source: active = growth inhibition above about 70%; inactive = the rest. Where a SMILES comes first, the peptide text is derived from it. The star is where a group is joined. X7 = Clc1c(Cl)c(Cl)c(O*)c(Cl)c1Cl; Boc = CC(C)(C)OC(=O)*; OBn = c1ccc(CO*)cc1; Bn = c1ccc(C*)cc1

Assay [1] in a line: NCI Yeast Anticancer Drug Screen. Data for the rad50 strain (AID 155).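 Note: 0% = growth of vehicle-only cultures of the same strain.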 As to conditions: S. cerevisiae rad50 strain growth inhibition, hits give high values. A digest of the protocol:
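Readout: growth inhibition relative to vehicle-treated cultures. Compound exposure was carried out in a genetically defined yeast strain deficient in DNA damage repair.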

Assay [2] is described as follows: NCI Yeast Anticancer Drug Screen. Data for the mec2-1 strain (AID 157). Conditions: S. cerevisiae mec2-1 strain, hits give high values. A digest of the protocol: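 Mutant yeast (mec2-1) grown with compound; growth inhibition relative to vehicle control reported.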
A short description of assay [3]: NCI Yeast Anticancer Drug Screen. Data for the sgs1 mgt1 strain (AID 161).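 Note: 0% = growth of cultures given vehicle only.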 Conditions: S. cerevisiae sgs1 mgt1 strain, hits give high values. Summed up:
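Growth of a repair-deficient yeast mutant was monitored after compound treatment and expressed as inhibition relative to vehicle-treated cultures.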

Assay [4] can be described thus: NCI Yeast Anticancer Drug Screen. Data for the cln2 rad14 strain (AID 165).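 Note: 0% = growth equal to vehicle treated cultures.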 Conditions: S. cerevisiae cln2 rad14 strain, hits give high values. Summed up:
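Readout is yeast growth inhibition versus vehicle-treated controls, using a strain with cln2 and rad14 alterations exposed to compound.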

Assay [5] is described as follows: NCI Yeast Anticancer Drug Screen. Data for the bub3 strain (AID 167). Conditions: S. cerevisiae bub3 mutant strain, hits give high values. A digest of the protocol:
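Readout: yeast growth inhibition, expressed relative to vehicle-only wells. The test organism is a mutant strain from a panel with lesions in DNA repair or checkpoint genes.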

Assay [6] in a line: NCI Yeast Anticancer Drug Screen. Data for the mlh1 rad18 strain (AID 175). As to conditions: S. cerevisiae mlh1 rad18 strain growth inhibition, hits give high values. Summed up: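 Genetically defined yeast (DNA repair-deficient) exposed to compounds; growth inhibition determined relative to vehicle.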
[7] abbreviates: at 5.0 µM (retest, dose inferred, filed as 0.5).
The mark [8] stands for this setting: at 50.0 µM (retest, dose inferred, filed as 5.0).

Regarding `CCOC(=O)Nc1cc2c(c(N)n1)N=C(c1ccccc1)CN2`, the growth inhibition in assay [1] (setting [7]) is 6%; in assay [1] (setting [8]) it was 34%; in assay [1] (at 50.0 µM) it was 36.3%; in assay [2] (setting [7]), -25%; in assay [2] (setting [8]) it was 35%; in assay [2] (at 50.0 µM), -3.7%. Further, the growth inhibition in assay [3] (setting [7]) was -13%; in assay [3] (setting [8]), 89% (active); in assay [3] (at 50.0 µM) it was 37.2%; in assay [4] (setting [7]) it was 11%; in assay [4] (setting [8]), 33%; in assay [4] (at 50.0 µM), 17.9%. In addition, the growth inhibition in assay [5] (setting [7]) is 22%; in assay [5] (setting [8]), 80% (active); in assay [5] (at 50.0 µM), 47.1%; in assay [6] (setting [7]), 10%; in assay [6] (setting [8]), 52%; in assay [6] (at 50.0 µM) it was 18.1%.
Consider `C#CC(CC(C)CC(C)(C)C)NC` (configuration not stated), for which the growth inhibition is 2% in assay [1] (setting [7]); 91% (active) in assay [1] (setting [8]); 97.2% (active) in assay [1] (at 50.0 µM); 2% in assay [2] (setting [7]); 58% in assay [2] (setting [8]); 85.5% (active) in assay [2] (at 50.0 µM). Moreover, the growth inhibition was 0% in assay [3] (setting [7]); 97% (active) in assay [3] (setting [8]); 96.8% (active) in assay [3] (at 50.0 µM); 7% in assay [4] (setting [7]); 53% in assay [4] (setting [8]); 76% (active) in assay [4] (at 50.0 µM). Also, the growth inhibition is 2% in assay [5] (setting [7]); 86% (active) in assay [5] (setting [8]); 92.3% (active) in assay [5] (at 50.0 µM); 1% in assay [6] (setting [7]); 73% (active) in assay [6] (setting [8]); 96% (active) in assay [6] (at 50.0 µM).
For `CC[n+]1ccc(Nc2ccc(NC(=O)c3ccc(C(=O)Nc4ccc(Nc5cc[n+](CC)c(N)n5)cc4)cc3)cc2)nc1N`, the growth inhibition in assay [1] (setting [7]) was 24%; in assay [1] (setting [8]) it was 98% (active); in assay [1] (at 50.0 µM), 98.2% (active); in assay [2] (setting [7]) it was 30%; in assay [2] (setting [8]) it was 99% (active); in assay [2] (at 50.0 µM) it was 98.9% (active). In addition, the growth inhibition was 26% in assay [3] (setting [7]); 99% (active) in assay [3] (setting [8]); 99% (active) in assay [3] (at 50.0 µM); -3% in assay [4] (setting [7]); 98% (active) in assay [4] (setting [8]); 97.3% (active) in assay [4] (at 50.0 µM). For the same molecule, the growth inhibition in assay [5] (setting [7]) is 28%; in assay [5] (setting [8]), 96% (active); in assay [5] (at 50.0 µM) it was 98% (active); in assay [6] (setting [7]), 50%; in assay [6] (setting [8]) it was 99% (active); in assay [6] (at 50.0 µM), 98.3% (active).
In the case of `O=[N+]([O-])c1ccc2nc(Nc3ccccc3)c(Nc3ccccc3)nc2c1`, the growth inhibition is -18% in assay [1] (setting [7]); 91% (active) in assay [1] (setting [8]); 74.1% (active) in assay [1] (at 50.0 µM); 1% in assay [2] (setting [7]); 95% (active) in assay [2] (setting [8]); 77.8% (active) in assay [2] (at 50.0 µM). Moreover, the growth inhibition in assay [3] (setting [7]) is -1%; in assay [3] (setting [8]) it was 93% (active); in assay [3] (at 50.0 µM), 63.9%; in assay [4] (setting [7]), 24%; in assay [4] (setting [8]), 93% (active); in assay [4] (at 50.0 µM) it was 70.5% (active). Besides, the growth inhibition in assay [5] (setting [7]) was 15%; in assay [5] (setting [8]), 93% (active); in assay [5] (at 50.0 µM), 72.2% (active); in assay [6] (setting [7]), -6%; in assay [6] (setting [8]), 93% (active); in assay [6] (at 50.0 µM), 73% (active).
As to `CC(C)CC(NC(=O)C(CCC(=O)OCc1ccccc1)NC(=O)OC(C)(C)C)C(=O)NC(COCc1ccccc1)C(=O)NC(Cc1ccccc1)C(=O)Oc1c(Cl)c(Cl)c(Cl)c(Cl)c1Cl` (configuration not stated) (Boc-E(OBn)LS(Bn)F-X7; configuration not given here), the growth inhibition is 39% in assay [1] (setting [7]); 58% in assay [1] (setting [8]); 80.5% (active) in assay [1] (at 50.0 µM); 36% in assay [2] (setting [7]); 56% in assay [2] (setting [8]); 84.8% (active) in assay [2] (at 50.0 µM). The growth inhibition in assay [3] (setting [7]) was 38%; in assay [3] (setting [8]), 80% (active); in assay [3] (at 50.0 µM), 82.8% (active); in assay [4] (setting [7]), 26%; in assay [4] (setting [8]) it was 53%; in assay [4] (at 50.0 µM) it was 85.3% (active). Further, the growth inhibition in assay [5] (setting [7]) is 34%; in assay [5] (setting [8]), 84% (active); in assay [5] (at 50.0 µM) it was 78% (active); in assay [6] (setting [7]), 42%; in assay [6] (setting [8]), 76% (active); in assay [6] (at 50.0 µM), 79.6% (active).
As for `C(=N\NC1=NCCN1)/c1cccc2cc3ccncc3nc12`, the growth inhibition was 8% in assay [1] (setting [7]); 66% in assay [1] (setting [8]); 86.5% (active) in assay [1] (at 50.0 µM); 7% in assay [2] (setting [7]); 60% in assay [2] (setting [8]); 91% (active) in assay [2] (at 50.0 µM). The growth inhibition is -4% in assay [3] (setting [7]); 63% in assay [3] (setting [8]); 83.8% (active) in assay [3] (at 50.0 µM); -6% in assay [4] (setting [7]); 53% in assay [4] (setting [8]); 88% (active) in assay [4] (at 50.0 µM). Also, the growth inhibition was -12% in assay [5] (setting [7]); 27% in assay [5] (setting [8]); 87.7% (active) in assay [5] (at 50.0 µM); -9% in assay [6] (setting [7]); 53% in assay [6] (setting [8]); 82.5% (active) in assay [6] (at 50.0 µM).
In the case of `CC12C=CC(=O)C=C1CCC1C3CCC(O)(C(=O)CO)C3(C)CC(O)C12F` (configuration not stated), the growth inhibition in assay [1] (setting [7]) was 2%; in assay [1] (setting [8]) it was 63%; in assay [1] (at 50.0 µM), 11.4%; in assay [2] (setting [7]), 4%; in assay [2] (setting [8]), 65%; in assay [2] (at 50.0 µM) it was 25.6%. The growth inhibition in assay [3] (setting [7]) is 3%; in assay [3] (setting [8]), 54%; in assay [3] (at 50.0 µM), 7.65%; in assay [4] (setting [7]), 6%; in assay [4] (setting [8]) it was 35%; in assay [4] (at 50.0 µM), 72.8% (active). The growth inhibition in assay [5] (setting [7]) is 6%; in assay [5] (setting [8]) it was 82% (active); in assay [5] (at 50.0 µM) it was 0.6%; in assay [6] (setting [7]), 4%; in assay [6] (setting [8]), 79% (active); in assay [6] (at 50.0 µM) it was 2.15%.
`Nc1nnc(-c2cc(=O)c3cc(Cl)ccc3o2)s1`: the growth inhibition in assay [1] (setting [7]) was -1%; in assay [1] (setting [8]), 13%; in assay [1] (at 50.0 µM), 60%; in assay [2] (setting [7]), -1%; in assay [2] (setting [8]), 8%; in assay [2] (at 50.0 µM) it was 20.4%. Moreover, the growth inhibition was -2% in assay [3] (setting [7]); 6% in assay [3] (setting [8]); 20.1% in assay [3] (at 50.0 µM); -2% in assay [4] (setting [7]); 11% in assay [4] (setting [8]); 10.7% in assay [4] (at 50.0 µM). Moreover, the growth inhibition was 3% in assay [5] (setting [7]); 11% in assay [5] (setting [8]); 22.4% in assay [5] (at 50.0 µM); -1% in assay [6] (setting [7]); 10% in assay [6] (setting [8]); 10.4% in assay [6] (at 50.0 µM).
On to `c1cc2ccc1C1NCCCN1CCN1CCCNC1c1ccc(cc1)C1NCCCN1CCN1CCCNC21` (configuration not stated), for which the growth inhibition in assay [1] (setting [7]) was 3%; in assay [1] (setting [8]), -11%; in assay [1] (at 50.0 µM), -8.3%; in assay [2] (setting [7]), -19%; in assay [2] (setting [8]), -2%; in assay [2] (at 50.0 µM) it was -22.6%. Also, the growth inhibition is -14% in assay [3] (setting [7]); 3% in assay [3] (setting [8]); -2% in assay [3] (at 50.0 µM); -25% in assay [4] (setting [7]); -8% in assay [4] (setting [8]); 53.2% in assay [4] (at 50.0 µM). Besides, the growth inhibition is -1% in assay [5] (setting [7]); -1% in assay [5] (setting [8]); 4.1% in assay [5] (at 50.0 µM); -28% in assay [6] (setting [7]); -14% in assay [6] (setting [8]); -31.4% in assay [6] (at 50.0 µM).
